Among all 310,000 compounds or so, about 14,000 (4.5%) showed an effect of 50% or more. The effect is printed as a negative number. This is one part of a sample in which strong results are shown more often than they occur.
What follows are compounds tested against human ether-à-go-go-related gene (hERG) potassium channel (human, UniProt Q12809) (assay: primary screen, population patch clamp on CHO cells stably expressing hERG; higher = less effect of the substance).
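Note: peak tail current of the secondary pulse compared with the same well before compound.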

Sequence of human ether-à-go-go-related gene (hERG) potassium channel (Q12809 whole entry, looked up): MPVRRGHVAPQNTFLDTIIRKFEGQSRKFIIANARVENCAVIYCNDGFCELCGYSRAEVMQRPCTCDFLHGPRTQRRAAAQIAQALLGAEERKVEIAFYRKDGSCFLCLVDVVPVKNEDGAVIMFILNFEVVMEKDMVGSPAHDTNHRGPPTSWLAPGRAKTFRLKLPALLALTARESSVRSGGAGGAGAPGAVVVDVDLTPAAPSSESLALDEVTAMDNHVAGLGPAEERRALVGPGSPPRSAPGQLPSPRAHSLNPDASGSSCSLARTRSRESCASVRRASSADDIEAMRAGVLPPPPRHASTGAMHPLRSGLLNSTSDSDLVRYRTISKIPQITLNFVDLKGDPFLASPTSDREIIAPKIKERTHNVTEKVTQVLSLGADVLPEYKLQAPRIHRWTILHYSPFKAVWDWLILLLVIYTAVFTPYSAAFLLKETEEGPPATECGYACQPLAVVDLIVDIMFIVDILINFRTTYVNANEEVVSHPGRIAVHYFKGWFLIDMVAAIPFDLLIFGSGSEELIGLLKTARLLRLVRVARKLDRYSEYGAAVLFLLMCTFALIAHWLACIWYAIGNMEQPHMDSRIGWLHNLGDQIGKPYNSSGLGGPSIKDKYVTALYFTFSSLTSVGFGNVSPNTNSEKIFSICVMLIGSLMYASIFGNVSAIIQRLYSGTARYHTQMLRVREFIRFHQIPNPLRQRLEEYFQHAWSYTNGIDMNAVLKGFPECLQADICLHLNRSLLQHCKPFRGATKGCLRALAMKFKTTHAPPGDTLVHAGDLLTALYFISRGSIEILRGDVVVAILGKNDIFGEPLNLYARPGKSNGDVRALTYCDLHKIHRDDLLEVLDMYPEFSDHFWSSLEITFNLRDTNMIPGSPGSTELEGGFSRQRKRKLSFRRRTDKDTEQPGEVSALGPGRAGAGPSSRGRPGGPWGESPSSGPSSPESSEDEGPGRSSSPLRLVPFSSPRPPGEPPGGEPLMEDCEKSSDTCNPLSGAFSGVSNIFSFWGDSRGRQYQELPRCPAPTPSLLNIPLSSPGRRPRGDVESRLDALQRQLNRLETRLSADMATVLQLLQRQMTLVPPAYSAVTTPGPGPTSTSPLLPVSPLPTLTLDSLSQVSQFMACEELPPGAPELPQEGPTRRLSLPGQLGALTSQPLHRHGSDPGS

Row | Compound | hERG current change (%, negative = inhibition) at 10uM
1 | COc1cc(OC)cc(C(=O)N2CCC(N3CCCCCC3)CC2)c1 | -5.77%
2 | CCc1nnc(NC(=O)CCC(=O)N2CCN(CCOc3ccc(C)cc3)CC2)s1 | -20.2%
3 | Cc1ccc(/C=N/NC(=O)c2nnn(-c3nonc3N)c2C(C)C)o1 | -4.22%
4 | COc1ccc(/C=N/NC(=O)c2ccccc2)cc1OS(=O)(=O)c1ccccc1 | -3.53%
5 | COc1cc(C(=O)NC(c2ccccc2)c2ccccc2)cc(OC)c1C | 15.2%
6 | Cc1c(C(=O)NC2CCCCC2)sc2ncnc(N3CCN(c4ccccc4)CC3)c12 | 13.7%
7 | O=C(Nc1cccc(-c2nc3ncccc3o2)c1)c1ccccc1 | -9.36%
8 | Cn1c(C(=O)N2CCCC(C(=O)c3ccc(C(F)(F)F)cc3)C2)cc(=O)n(C)c1=O (centres unmarked) | -71.7%
9 | Clc1ccc2nc(-c3ccc(Br)s3)cn2c1 | 8.14%
10 | COc1ccccc1N1CCN(Cc2ccccc2Cl)CC1 | -23.5%
11 | c1ccc(-n2ncc3c2ncn2nc(-c4ccco4)nc32)cc1 | 13.3%
12 | COc1ccc(C2C(C(=O)N3CCN(c4ccccn4)CC3)CC(=O)N2c2ccc(OC)cc2)cc1 (centres unmarked) | -78.7%
13 | O=C1c2ccccc2NC(c2ccc(F)cc2)N1Cc1ccccc1 (centres unmarked) | -9.65%
14 | O=C(C1=C[C@@H](C2CCCCC2)C[C@@H](OCc2ccc(CO)cc2)O1)N1CCN(Cc2ccc3c(c2)OCO3)CC1 | 4.46%
15 | Cl.Cn1c(=N)n(CC(O)c2ccccc2)c2ccccc21 (centres unmarked) | -26.3%
16 | S=C(Nc1ccc(Br)cc1Cl)NN1CCOCC1 | -8.03%
17 | NNC(=O)CNS(=O)(=O)c1ccc([N+](=O)[O-])cc1 | 17.4%
18 | CC(C)(C)NC(=O)C(Cc1ccccc1)NS(=O)(=O)c1cccc2nsnc12 (centres unmarked) | -1.39%
19 | O=C(NCCCN1CCC(Cc2ccccc2)CC1)C1CCC(=O)N1C1CCCC1 (centres unmarked) | 6.52%
20 | CCOc1ccccc1N1CCN(C(=O)c2csc(C)c2CC)CC1 | -8.41%
21 | CC(=O)c1ccc(OCc2cc(C(=O)NCCc3ccc(Cl)cc3)no2)cc1 | -29.7%
22 | CC#CCCCC(=O)Nc1ccc(C(=O)O)cc1 | 1.36%

Row | Compound | hERG current change (%, negative = inhibition) at 10uM
23 | COc1ccc(-c2noc(CCC(=O)NCCc3ccccc3)n2)cc1 | 20.9%
24 | COc1ccccc1C(=O)C1CCCN(Cc2cccc3nccnc23)C1 (centres unmarked) | -67.4%
25 | CSCCC(NC(=O)c1ccc(Cl)cc1Cl)C(=O)NCc1ccccn1 (centres unmarked) | -8.59%
26 | COc1ccc2cc(C(=O)C3CCCN(C(=O)c4csnn4)C3)ccc2c1 (centres unmarked) | -13.2%
27 | CC(C)(C)c1csc(NC(=O)c2ccc3nccnc3c2)n1 | -57.2%
28 | Cc1ccc(S(=O)(=O)N2CCCCC2)cc1NC(=O)CSc1ncnc2ccccc12 | -36.2%
29 | Cc1ccc(OCC(=O)Nc2ccc(N3CCN(S(C)(=O)=O)CC3)cc2)cc1 | 17.4%
30 | O=C(OCc1ccccc1F)c1ccc2c(c1)OCCO2 | 7.26%
31 | CC1CCCC(C)N1CCCNC(=O)c1ccc2nc(N3CCOCC3)sc2c1 (centres unmarked) | -10.3%
32 | CC(C)CC(=O)Nc1ccc(Cc2ccncc2)cc1 | 10.1%
33 | CC(=O)c1cc(C(c2csc(C(C)=O)c2)c2csc(C(C)=O)c2)cs1 | -72.6%
34 | CSc1nc(N)c(C(=O)Nc2ccc([N+](=O)[O-])cc2)s1 | -12.3%
35 | Cc1c(C)n2c3c(cccc13)CC2 | -0.781%
36 | O=C1C(Cc2cccc([N+](=O)[O-])c2)S/C(=N/N=C/c2ccco2)N1c1ccccc1 (centres unmarked) | 2.64%
37 | COc1cccc(CNC(=O)c2ccccc2SCC(=O)N2CCCC2)c1 | -22.7%
38 | Cc1nc2ccccc2c(=O)n1-c1cccc(O)c1 | 14.1%
39 | COc1ccc(F)cc1C(=O)C1CCCN(Cc2ccc(Oc3ncccn3)cc2)C1 (centres unmarked) | -64.2%
40 | COc1ccc(C(=O)C2CCCN(C(=O)c3cccnc3OC)C2)cc1F (centres unmarked) | -4.56%
41 | O=C1CC[C@@H](CN(Cc2ccccc2)Cc2cn[nH]c2-c2cc3ccccc3o2)N1 | -6.77%
42 | CC1CC(C)CN(S(=O)(=O)N2CCCC(C(=O)NCCCN3CCOCC3)C2)C1 (centres unmarked) | 19.1%
43 | COc1ccc(C(=O)c2ccc(N3CCOCC3)c([N+](=O)[O-])c2)cc1 | -43.7%
44 | O=C(CNC(=O)c1ccccc1)OCc1cc(=O)n2cc(Br)ccc2n1 | -31.6%

Row | Compound | hERG current change (%, negative = inhibition) at 10uM
45 | O=C(c1cc2ccccc2oc1=O)N1CCN(Cc2ccc3c(c2)OCO3)CC1 | -53.7%
46 | O=C(COc1ccccc1)Nc1cccc(-c2nc3ccccc3[nH]2)c1 | -67%
47 | CCCCOc1ccc(C(=O)Nn2cnnc2)cc1 | -0.225%
48 | CCn1c(SCc2ccc(C#N)cc2)nnc1-c1ccc(S(=O)(=O)N2CCCCC2)cc1 | -70.7%
49 | CC(C)CCN1C(=O)c2ccccc2C1C(=O)NCc1cccnc1 (centres unmarked) | -16.1%
50 | CCOC(=O)c1ccc(NC(=O)c2cccc3c2C(=O)N(CC2CCCO2)C3)cc1 (centres unmarked) | -2.27%
51 | CCOC(=O)c1nc(C)sc1-c1ccnn1S(=O)(=O)c1cccc(Cl)c1 | -22.5%
52 | O=C(CN(C1CCCCC1)S(=O)(=O)c1ccc(F)cc1)NCc1ccncc1 | -41.9%
53 | CCCC[n+]1ccn(C2=C([O-])c3ccccc3C(=O)/C2=N\S(=O)(=O)c2ccc(Br)cc2)c1 | -20.7%
54 | COc1cccc(-c2ccc(NC(=O)C3CCCN(Cc4cnn(C)c4C)C3)cc2)c1 (centres unmarked) | 0.939%
55 | O=C1N(c2ccc(Cl)cc2)C(c2ccc(Cl)cc2)N2CCCN12 (centres unmarked) | -16.7%
56 | CCN(CCCNC(=O)CC(C(=O)N1CCc2ccccc21)n1ccnc1)c1ccccc1 (centres unmarked) | -45.6%
57 | COc1cc(C2/C(=C(/O)c3ccccc3)C(=O)C(=O)N2c2ccccn2)ccc1O (centres unmarked) | 25.1%
58 | CN1C(=O)N(C)C(=O)C2(Cc3cc([N+](=O)[O-])ccc3N3CCN(C(=O)c4ccccc4)CC32)C1=O (centres unmarked) | -65%
59 | CCN(CC)CCN(Cc1cc2cc(C)ccc2[nH]c1=O)C(=O)Nc1ccccc1OC | -62.2%
60 | C/C(=C\c1cc(C(=O)O)c(C)o1)CO | 12.9%
61 | O=C(OCn1ncc(Br)c(Br)c1=O)c1ccc(F)cc1 | -51.4%
62 | CC(=O)c1ccc(S(=O)(=O)Nc2ccc(C(=O)N(C)CC(=O)Nc3cccc(C)c3C)cc2)cc1 | 14.5%
63 | COc1ccc(OCCC(=O)Nc2ccccc2)cc1 | -6.83%
64 | CCN(CC)S(=O)(=O)c1ccc(OC)c(NC(=O)CSc2cc(Cl)ccc2Cl)c1 | -2.76%
65 | Clc1ccc(N2CCN(c3ncnc4c3oc3ccccc34)CC2)cc1 | 4.58%
66 | O=C(NNC(=O)C12CC3CC(CC(Cl)(C3)C1)C2)c1csc(N2CCOCC2)n1 | -1.63%

Row | Compound | hERG current change (%, negative = inhibition) at 10uM
67 | CCCC1=NN(C(=O)Cc2ccc(OC)c(OC)c2)C(O)(C(F)(F)F)C1 (centres unmarked) | 0.733%
68 | CCN(CC(=O)Nc1ccc(NC(C)=O)cc1)C(=O)c1oc2ccccc2c1C | -20.2%
69 | O=C(c1cc(F)ccc1F)C1CCCN(C(=O)CSc2ccccn2)C1 (centres unmarked) | -31.9%
70 | O=C(Nc1nnc(-c2ccccc2)o1)c1cc(-c2cccs2)nc2ccccc12 | 2.29%
71 | S=c1[nH]nc(-c2ccc(Cl)cc2)n1-c1cccnc1 | 23.5%
72 | CCCCN(CC)CCCNC(=O)c1cn(CC)c2ccc(S(=O)(=O)N3CCc4ccccc4C3)cc2c1=O | -74.9%
73 | COc1ccc(NC(=O)COc2ccc(C)cc2)c([N+](=O)[O-])c1 | 7%
74 | CSc1ccc(CN(C)C(=O)CNC(=O)CNS(=O)(=O)c2ccc(C)c(C)c2)cc1 | -24.1%
75 | COc1ccc(CNC(=O)COC(=O)c2ccc(OCc3c(C)noc3C)cc2)cc1OC | 13.8%
76 | COc1ccc(Cn2c(C)nc([N+](=O)[O-])c2SCC(=O)O)cc1[N+](=O)[O-] | 16.5%
77 | N#Cc1cc2c(=O)n3ccccc3nc2n(CCCN2CCOCC2)c1=O | -24.3%
78 | COC(=O)c1ccc(-n2cc(-c3ccc(OC)cc3)[nH]c2=S)cc1 | 33.1%
79 | Cl.c1ccc2c(c1)N1CCCN=C1N2CCN1CCCCC1 | -62.8%
80 | Cc1ccc(-c2nnc3ccc(SCC(=O)N4CCCc5ccccc54)nn23)cc1 | -12.5%
81 | CC(C)CCNC(=O)CCc1nnc2n(CCCOC(C)C)c(=O)c3ccccc3n12 | -26.7%
82 | O=C(NCc1cccnc1)C(=O)NCC1CCCO1 (centres unmarked) | 21.5%
83 | CCOCCCNc1nc(-c2ccccc2)nc2ccccc12.Cl | -27.5%
84 | O=C(CN(c1ccccc1)S(=O)(=O)c1ccccc1)N1CCN(Cc2ccc3c(c2)OCO3)CC1 | -33.4%
85 | CCOC(=O)Cn1nc(C)cc1NC(=O)c1cccnc1 | 10%
86 | COc1cc(OC)nc(Oc2cc(/C=N/O)ccc2OC)n1 | 0.516%
